Among the data in PubChem BioAssay (NCI) are growth values, retold here.

Among the test systems are SR leukemia; RPMI-8226 leukemia; OVCAR-8 ovarian; OVCAR-5 ovarian; OVCAR-4 ovarian; SK-OV-3 ovarian; IGROV1 ovarian; HS 578T breast; NCI/ADR-RES ovarian; T-47D breast; BT-549 breast; SW-620 colon; MCF7 breast; HCT-116 colon; HCC-2998 colon; KM12 colon; MDA-MB-435 melanoma.
What all share (assay): NCI-60 one-dose screen, 48 h (100 = growth as untreated, 0 = no growth, -100 = all killed)
Conditions in all cases: 10 µM unless noted

This is part of a sample that, as a whole, favours compounds with a hit. Of some 83,000 tested, about 20% had one in any assay.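 Compound tested at a single concentration for 48 hours in 96-well plates; a percent growth value below 10 was scored as active.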 A number with no mark means an inactive call. Active and inactive are the calls of the source.

Consider `Cc1csc(/N=C(N)/N=C(\N)c2cccs2)n1`, for which the growth is 99% with SR leukemia; 101% in the experiment on RPMI-8226 leukemia; 101% with OVCAR-8 ovarian; 115% in the experiment on OVCAR-5 ovarian; 105% in the experiment on OVCAR-4 ovarian; 92.3% in the experiment on SK-OV-3 ovarian. In addition, the growth is 101% in the experiment with IGROV1 ovarian; 107% in the experiment on HS 578T breast; 108% in the experiment on NCI/ADR-RES ovarian; 95.9% in the experiment on T-47D breast; 134% in the experiment on BT-549 breast; 106% with SW-620 colon. Also, the growth is 81.2% in the experiment with MCF7 breast, 107% in the experiment on HCT-116 colon, 116% in the experiment with HCC-2998 colon and 97.8% with KM12 colon.
On to `COc1ccc(-c2c3c(cn2Cc2cccc(OC)c2)-c2oncc2CCC3)cc1`, for which the growth in the experiment with SR leukemia was 89.2%; in the experiment on RPMI-8226 leukemia, 93.6%; in the experiment with OVCAR-8 ovarian, 98.5%; in the experiment with OVCAR-5 ovarian, 108%; in the experiment on OVCAR-4 ovarian, 100%; in the experiment on SK-OV-3 ovarian, 98.3%. Moreover, the growth in the experiment on IGROV1 ovarian is 94.3%; with HS 578T breast, 101%; in the experiment with NCI/ADR-RES ovarian, 97%; in the experiment on T-47D breast, 75.7%; with BT-549 breast it was 105%; with SW-620 colon, 96.4%. Besides, the growth was 96.9% in the experiment on MCF7 breast, 96.9% in the experiment on HCT-116 colon, 111% in the experiment on HCC-2998 colon and 83.1% with KM12 colon.
For `CCN(CC)c1ccc(/C=N/NC(=O)c2ccc(NS(C)(=O)=O)cc2)c(O)c1`, the growth in the experiment on SR leukemia is 10.6%; with RPMI-8226 leukemia, 15.8%; with OVCAR-8 ovarian, 12%; in the experiment on OVCAR-5 ovarian it was 46%; with OVCAR-4 ovarian, 31.3%; in the experiment on SK-OV-3 ovarian, 34.2%. Moreover, the growth with IGROV1 ovarian is 20.3%; in the experiment with HS 578T breast, 55.7%; with NCI/ADR-RES ovarian, 36.9%; in the experiment on T-47D breast, 26.3%; in the experiment with BT-549 breast, 11.6%; with SW-620 colon it was 36.9%. Besides, the growth with MCF7 breast was 6.08% (active); with HCT-116 colon, 21.7%; in the experiment on HCC-2998 colon it was 38.5%; in the experiment on KM12 colon, 15.2%.
Consider `CN1CCN(Cc2ccc(NC(=O)c3cncc(C#Cc4cnc5ccc(N)nn45)c3)cc2C(F)(F)F)CC1`, for which the growth was 5.19% (active) in the experiment with SR leukemia; 24.7% with RPMI-8226 leukemia; 16.5% with OVCAR-8 ovarian; 32% in the experiment on OVCAR-5 ovarian; 46.1% in the experiment on OVCAR-4 ovarian; 45.3% in the experiment with SK-OV-3 ovarian. Moreover, the growth with IGROV1 ovarian was -4.68% (active); with HS 578T breast, 20.6%; in the experiment on NCI/ADR-RES ovarian, 89.8%; with T-47D breast it was 60.5%; in the experiment with BT-549 breast it was 38.7%; in the experiment with SW-620 colon it was 0.667% (active). The growth is -19.7% (active) with MCF7 breast, 1.19% (active) in the experiment with HCT-116 colon, 20.7% in the experiment on HCC-2998 colon and 3.48% (active) in the experiment on KM12 colon.
Consider `N#Cc1nc(-c2ccc(Cl)cc2)oc1N1CCC(S(=O)(=O)N2CCOCC2)CC1`, for which the growth with SR leukemia was 88.6%; with RPMI-8226 leukemia it was 105%; with OVCAR-8 ovarian, 101%; in the experiment with OVCAR-5 ovarian, 102%; with OVCAR-4 ovarian, 100%; with SK-OV-3 ovarian, 119%. Moreover, the growth is 90.5% in the experiment on IGROV1 ovarian; 105% in the experiment on HS 578T breast; 100% in the experiment with NCI/ADR-RES ovarian; 103% in the experiment with BT-549 breast; 99% with MDA-MB-435 melanoma; 95.9% in the experiment with SW-620 colon. The growth in the experiment with MCF7 breast was 94.3%; in the experiment with HCT-116 colon, 101%; in the experiment with HCC-2998 colon it was 102%; with KM12 colon, 105%.
As for `Cc1cc(=O)oc2cc(OCCCOc3ccc(/C=C/C(=O)Nc4ccc(Br)cc4)cc3)ccc12`, the growth in the experiment on SR leukemia was 51.8%; in the experiment with RPMI-8226 leukemia, 75.6%; in the experiment on OVCAR-8 ovarian, 83.9%; with OVCAR-5 ovarian it was 95.4%; in the experiment with OVCAR-4 ovarian, 105%; with SK-OV-3 ovarian, 98.2%. Besides, the growth in the experiment on IGROV1 ovarian is 72.7%; in the experiment on HS 578T breast, 76.3%; in the experiment with NCI/ADR-RES ovarian it was 64.6%; with BT-549 breast it was 78.8%; in the experiment with MDA-MB-435 melanoma, 97.3%; in the experiment on SW-620 colon, 57.2%. Besides, the growth with MCF7 breast was 58.9%; with HCT-116 colon, 85.4%; in the experiment on HCC-2998 colon, 96.6%; in the experiment on KM12 colon, 88.6%.
Consider `Brc1ccc(-c2cc(-c3ccc4c(c3)OCCO4)n[nH]2)s1`, for which the growth with SR leukemia is 17.7%; with RPMI-8226 leukemia it was 13.4%; in the experiment with OVCAR-8 ovarian, 36%; with OVCAR-5 ovarian, 58.1%; in the experiment on OVCAR-4 ovarian, 71.7%; with SK-OV-3 ovarian it was 55.1%. For the same compound, the growth was 34.6% with IGROV1 ovarian; 51.4% in the experiment on HS 578T breast; 6.64% (active) with NCI/ADR-RES ovarian; 22.5% in the experiment with T-47D breast; 62% in the experiment with BT-549 breast; -38.1% (active) in the experiment with MDA-MB-435 melanoma. Also, the growth with SW-620 colon is 34.7%; in the experiment on MCF7 breast, 7.62% (active); in the experiment with HCT-116 colon it was 24.7%; in the experiment with HCC-2998 colon, 42.1%; with KM12 colon, 28.2%.
`CC(C)Sc1nc(-c2ccccc2)c(C#N)c(N2CCOCC2)n1`: the growth in the experiment on SR leukemia was 78.9%; in the experiment on RPMI-8226 leukemia, 90.7%; with OVCAR-8 ovarian, 69.3%; in the experiment with OVCAR-5 ovarian, 59.8%; in the experiment on OVCAR-4 ovarian, 2.36% (active); in the experiment with SK-OV-3 ovarian, 86.8%. Further, the growth in the experiment with IGROV1 ovarian is 5.14% (active); with HS 578T breast, 50%; in the experiment on NCI/ADR-RES ovarian, 71.1%; with BT-549 breast, 111%; in the experiment with MDA-MB-435 melanoma, 88%; with SW-620 colon it was 74.2%. Also, the growth was 72.8% with MCF7 breast, 43.5% in the experiment with HCT-116 colon, 69.5% with HCC-2998 colon and 88.3% in the experiment on KM12 colon.
As to `CCc1cc(O)ccc1Nc1cc(-c2ccc(-n3cccn3)cc2)[nH]n1`, the growth with SR leukemia was 68.9%; in the experiment on RPMI-8226 leukemia it was 53.5%; in the experiment with OVCAR-8 ovarian, 58%; in the experiment on OVCAR-5 ovarian, 78.5%; in the experiment with OVCAR-4 ovarian, 49%; with SK-OV-3 ovarian, 87.2%. Further, the growth in the experiment on IGROV1 ovarian is 86.4%; with HS 578T breast it was 105%; in the experiment on NCI/ADR-RES ovarian, 63.8%; in the experiment on T-47D breast it was 35.7%; in the experiment on BT-549 breast, 85.7%; with SW-620 colon, 63.1%. Moreover, the growth is 34.3% with MCF7 breast, 39% in the experiment with HCT-116 colon, 61.5% in the experiment on HCC-2998 colon and 16.6% in the experiment on KM12 colon.
